Screen size: about 310,000 compounds; about 14,000 (4.5%) showed an effect of 50% or more. Effects have a minus sign here. This excerpt belongs to a sample that is enriched for strong results.
Target: human ether-à-go-go-related gene (hERG) potassium channel (human, UniProt Q12809)
Test: primary screen, population patch clamp on CHO cells stably expressing hERG; higher = less effect of the substance
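Also: peak tail current of the secondary pulse compared with the same well before compound.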

Sequence of human ether-à-go-go-related gene (hERG) potassium channel (Q12809 whole entry, looked up): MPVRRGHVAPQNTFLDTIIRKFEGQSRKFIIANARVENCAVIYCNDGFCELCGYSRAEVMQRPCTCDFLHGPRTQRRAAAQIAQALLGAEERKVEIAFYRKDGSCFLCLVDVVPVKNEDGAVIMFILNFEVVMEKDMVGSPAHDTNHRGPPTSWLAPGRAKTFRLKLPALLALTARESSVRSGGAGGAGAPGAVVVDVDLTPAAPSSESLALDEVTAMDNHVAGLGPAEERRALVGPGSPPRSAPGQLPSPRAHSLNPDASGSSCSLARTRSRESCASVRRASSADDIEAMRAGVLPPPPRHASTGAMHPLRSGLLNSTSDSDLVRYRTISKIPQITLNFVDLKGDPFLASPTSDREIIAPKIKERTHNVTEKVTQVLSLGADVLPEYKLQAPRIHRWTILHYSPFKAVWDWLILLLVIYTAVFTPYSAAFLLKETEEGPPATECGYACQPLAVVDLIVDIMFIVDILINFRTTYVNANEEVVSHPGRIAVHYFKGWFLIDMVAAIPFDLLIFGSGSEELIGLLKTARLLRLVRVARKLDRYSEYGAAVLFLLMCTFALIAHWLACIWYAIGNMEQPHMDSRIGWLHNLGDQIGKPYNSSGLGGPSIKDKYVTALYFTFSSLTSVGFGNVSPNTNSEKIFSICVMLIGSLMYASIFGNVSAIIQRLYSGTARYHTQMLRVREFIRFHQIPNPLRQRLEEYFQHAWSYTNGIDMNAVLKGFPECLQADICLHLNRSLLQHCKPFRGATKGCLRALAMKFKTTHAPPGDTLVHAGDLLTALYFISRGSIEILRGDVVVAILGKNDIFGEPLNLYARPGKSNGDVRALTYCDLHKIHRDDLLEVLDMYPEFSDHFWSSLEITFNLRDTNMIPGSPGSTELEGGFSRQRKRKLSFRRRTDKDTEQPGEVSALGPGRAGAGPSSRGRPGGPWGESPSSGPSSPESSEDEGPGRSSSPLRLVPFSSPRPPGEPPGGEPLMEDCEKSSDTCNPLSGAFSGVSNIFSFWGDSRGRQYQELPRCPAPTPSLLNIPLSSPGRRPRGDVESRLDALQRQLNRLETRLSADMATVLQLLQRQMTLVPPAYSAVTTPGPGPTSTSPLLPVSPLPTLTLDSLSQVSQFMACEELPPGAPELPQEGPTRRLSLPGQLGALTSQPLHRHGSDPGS

SMILES | hERG current change (%, negative = inhibition) at 10uM [%]
C=CCn1c(SCC(=O)Nc2cc(C)cc(C)c2)nnc1-c1cnccn1 | -29.6
Cc1cccc(-n2c(Cc3ccccc3)nnc2SCc2ccc([N+](=O)[O-])cc2)c1 | -37.6
CC(=O)c1ccc(-c2nnc(CCC(=O)N(C)Cc3cccc4cnccc34)o2)s1 | -81.4
CCOCCCN(C(=O)c1snc(C(N)=O)c1N)C(C(=O)NCCC(C)C)c1ccc(Cl)cc1 (stereo not shown) | -68.1
CCCC(c1nnnn1CCOC)N1CCN(C(=O)c2ccco2)CC1.Cl (stereo not shown) | -4.1
O=C(CN1CCN(S(=O)(=O)c2ccc(F)cc2)CC1)NCC1(N2CCOCC2)CCCCC1 | -18.6
COc1ccc(CCNS(=O)(=O)c2ccc3c(c2)CCN3C(=O)C2CC2)cc1OC | 0.919
[Cl-].c1ccc(C[n+]2cccc3c4ccccc4ccc32)cc1 | -15
O=S(=O)(Nc1ccc2c(c1)nc1n2CCN(Cc2ccccc2)C1)c1ccccc1 | -40.1
COc1ccc(CCNC(=O)C/C(C)=N/NC(=O)C2CCCCC2)cc1OC | 8.79
COc1cc(C2C(C(=O)c3cccs3)=C(O)C(=O)N2CCN2CCOCC2)cc(OC)c1OC (stereo not shown) | 14.3
Cc1onc(-c2ccccc2Cl)c1C(=O)N1CCOC12CCCCC2 | 1.15
COC(=O)C1=C(C)NC2=C(C(=O)CC(C)(C)C2)C1c1cnn(C)c1C (stereo not shown) | 15.6
Cc1onc(-c2c(Cl)cccc2Cl)c1C(=O)NC(=S)N1CCOCC1 | 6
O=[N+]([O-])c1ccc(SCCc2ccncc2)cc1 | -63.7
CN(C)CCCOC(=O)c1sc2ccccc2c1Cl.Cl | -50.2
CCOc1cc(-c2nc3cc(C)ccn3c2NCC2CCCO2)ccc1O (stereo not shown) | -72.2
O=C(C1=C[C@H](c2coc3ccccc3c2=O)C[C@H](OCCCCO)O1)N1CCN(Cc2ccc3c(c2)OCO3)CC1 | -64.4
O=C(COc1ccccc1-c1ccccc1)N/N=C/c1ccncc1 | -26.2
Cc1c(NC(=O)/C(C#N)=C/c2c(Oc3ccccc3)nc3ccccn3c2=O)c(=O)n(-c2ccccc2)n1C | 5.93
Cc1ccc(NC(=O)c2nc(S(=O)(=O)Cc3ccccc3C)ncc2Cl)cc1C | 2.81
CCN1CCN(CCCN(Cc2ccco2)C(=S)Nc2cc(Cl)ccc2C)CC1 | -61.9

SMILES | hERG current change (%, negative = inhibition) at 10uM [%]
CCc1cc2c(N3CCN(c4nnc(CC)s4)CC3)ncnc2s1.Cl | -67.6
O=C(COC(=O)c1cc2c(s1)CCCC2)NCc1ccccc1Cl | 1.44
COc1ccc(C(=O)Nc2ccccc2N2CCN(C(=O)c3ccccc3)CC2)cc1Br | -8.68
Cc1cc(NC(=O)CN2CCCCC2)no1.O=C(O)C(=O)O | 18.8
CC(=O)n1cc([C@H]2C=C(C(=O)N3CCN(Cc4ccc5c(c4)OCO5)CC3)O[C@@H](OCc3ccc(CO)cc3)C2)c2ccccc21 | 3.43
COCCNC(=O)COc1ccc(N(C)S(=O)(=O)c2ccc3ccccc3c2)cc1 | -62
C[C@H](NC(=O)OC(C)(C)C)C(=O)N/N=C/c1ccc2nccnc2c1 | 21.7
C=CCNC(=O)COC(=O)CCC(=O)c1cccs1 | 1.42
O=C(NC(=S)Nc1ccccc1N1CCOCC1)c1cccc([N+](=O)[O-])c1 | 17.6
Oc1oc(-c2ccccc2)nc1C=NCc1ccncc1 | -7.6
Cc1cc(C(=O)OCC(=O)c2ccc3c(c2)NC(=O)CO3)c2ccccc2n1 | 18.8
Cc1ccc(Cn2c(C)nc3c(c2=O)c2nc4ccccc4nc2n3Cc2ccco2)cc1 | 5.72
COc1ccc(-n2ncc3c2CC(C)(C)CC3NC(=O)c2oc(C)cc2C)cc1 (stereo not shown) | 15.2
Cc1cc(NC(=O)COC(=O)C2CCCN2C(=O)c2cccs2)no1 (stereo not shown) | -4.36
O=C(O)c1ccccc1NCCO | 33.8
CN1c2ccccc2C(O)=C(C(=S)Nc2ccccc2)S1(=O)=O | 22.7
Cc1c(C(=O)NCc2ccco2)oc2ccc(S(=O)(=O)N3CCC4(CC3)OCCO4)cc12 | -19.7
COc1ccc(CCNC(=S)Nc2ccc(C)cc2C)cc1 | 2.89
CC1(C)Cc2cccc(OCC(=O)N3CCN(S(=O)(=O)c4ccc(F)cc4)CC3)c2O1 | -21.6
O=C(Nc1ccc(-c2nc3ccc(NC(=O)c4cccs4)cc3[nH]2)cc1)c1cccs1 | 18.1
CC(OC(=O)CCC(=O)c1ccccc1)C(=O)Nc1ccc(F)cc1 (stereo not shown) | -284

From publication PMC4336329 (PLoS ONE, 2015)
